Screens (PubChem)
POLB inh: inhibitors of human DNA polymerase beta. P06746. Pol beta primer extension/strand displacement, fluorescence kinetic. Potency, µM (titrated, usually from 114 µM), most hits filed as inhibitors. 340,000 compounds, 1.3% hits
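10 nM enzyme + cpd, 15 min RT; start with substrate 50 nM final; read 0 min and after 10 min RT. Corrected, normalized data; 4-parameter Hill curve fit.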
Pol kappa inh: inhibitors of human DNA polymerase kappa; purified Pol kappa, fluorescent DNA synthesis assay, 10 min; 400,000 compounds, 0.53% hits; Potency, µM (highest dose often 107 µM), actives largely listed as inhibitors; Q9UBT6
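10 nM Pol kappa was preincubated with compounds for 15 min at room temperature. Reaction started with 50 nM (final) substrate. Fluorescence read kinetically at 0 and 10 min.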
APEX1 inh: blocks human APE1 abasic DNA cleavage. P27695. recombinant APE1, TAMRA/BHQ-2 abasic DNA cleavage fluorescence. Potency, µM (series often up to 65.8 µM), actives largely listed as inhibitors. 350,000 compounds, 0.35% hits. AID 2517; further: nearly all actives have a fitted effect of over 55% in size
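Enzyme (0.75 nM final) and test compound are incubated 15 min at room temperature before adding 50 nM quenched THF abasic-site duplex. Cleavage dequenches TAMRA, followed at 525/598 nm over three reads one minute apart.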
L3MBTL1 inh: blocks human L3MBTL1. Q9Y468. AlphaScreen L3MBTL1–H3K9me1 peptide binding. Potency, µM (series often up to 57.1 µM), hits mostly inhibitors. 230,000 compounds, 0.66% hits; further: nearly all actives have a fitted effect of over 60% in size
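Displacement of a biotinylated histone H3(1-15) peptide monomethylated at Lys9 (75 nM) from L3MBTL1 (50 nM) was measured by AlphaScreen after a 30 min room-temperature compound incubation; cefsulodin titration served as intraplate control.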
POLI inh: blocks human DNA polymerase iota activity. Q9UNA4. Pol iota fluorescent replication assay, 10 min. Potency, µM (titrated, usually from 115 µM), usual class: inhibitors. 390,000 compounds, 1% hits
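Pol iota at 10 nM preincubated 15 min with compounds at room temperature; reaction started with fluorescent substrate, 50 nM final. Fluorescence read kinetically at 0 and 10 min; buffer-only wells as negative control.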
POLH inh: inhibitors of human DNA polymerase eta | recombinant Pol eta, fluorescent DNA replication assay | Potency, µM (doses to about 114 µM), hits mostly inhibitors | 390,000 compounds, 1.2% hits | AID 588591
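Pol eta (10 nM) was preincubated with compounds for 15 min at room temperature, after which fluorescent replication substrate (50 nM final) was added to start the reaction. Fluorescence was read kinetically at 0 and 10 min.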
Of the large screens only hits and unclear results are named; the others gave an inactive call. Compounds with a hit are over-represented: about 2.5% of the library has one in this group of screens. The call rests on the fitted dose curve; in most records, active means well fitted curve in the direction sought with a large enough effect; inconclusive means small, poorly fitted or top-dose-only effect, or another doubt; inactive means no such curve, though single readings can be large; an effect the other way counts as inactive or inconclusive.

S=c1[nH]nc(-c2cccc(Cl)c2)n1/N=C/c1ccco1	POLB inh inconclusive, POLI inh inconclusive, POLH inh inconclusive (no result: L3MBTL1 inh)
O=C1CC(c2ccco2)CC(O)=C1C=Nc1cc(Cl)cc(Cl)c1 (configuration not stated)	POLB inh 40µM, Pol kappa inh 71µM, APEX1 inh inconclusive, POLI inh inconclusive, POLH inh inconclusive (no result: L3MBTL1 inh)
Cc1cc(SCC(=O)N/N=C/c2ccc(O)c(O)c2)c(C)cc1Br	POLB inh 16µM, POLI inh inconclusive (no result: L3MBTL1 inh)
COc1ccc(C(CCN2CCCCC2)c2c(OC)cc(OC)c3c(-c4ccccc4)cc(=O)oc23)cc1 (configuration not stated)	none (no result: L3MBTL1 inh)
COc1cccc(Cn2c(=O)c(CCc3ccccc3)nc3cnc(OC)nc32)c1	none (no result: POLB inh, L3MBTL1 inh, POLI inh, POLH inh)
COc1ccc(NS(=O)(=O)c2ccc(C)c(C(=O)NCCCn3ccnc3)c2)cc1	none (no result: POLB inh, Pol kappa inh, APEX1 inh, L3MBTL1 inh, POLI inh)
O=C(NCC(=O)N1CCN(c2ccccc2O)CC1)c1ccco1	POLI inh 79µM (no result: L3MBTL1 inh)
CC(=O)N[C@@H](C=O)[C@H](O)[C@H](O)[C@@H](O)CO	none (no result: POLB inh, Pol kappa inh, L3MBTL1 inh, POLI inh, POLH inh)
COc1ccc(/C=C2/SC(=O)N(CCC(=O)Nc3ccc(S(=O)(=O)Nc4nccs4)cc3)C2=O)cc1	POLB inh 22µM, POLI inh inconclusive, POLH inh 32µM
Cc1ccc(NC(=O)CSc2nc(-c3cccs3)nc3cc(=O)[nH]n23)cc1	POLB inh 32µM, POLI inh inconclusive, POLH inh 79µM (no result: APEX1 inh, L3MBTL1 inh)
CC(=O)c1ccc(NC(=O)CSc2nc(-c3ccccc3C)nc3c2c(=O)n(C)c(=O)n3C)cc1	none (no result: APEX1 inh, L3MBTL1 inh)
CCCCCN(C(=O)CCC(=O)OC(C)C(=O)c1ccccc1)c1c(N)n(CCCC)c(=O)[nH]c1=O (configuration not stated)	none (no result: POLB inh)
CC1=[N+](C)c2c(ccc3cccnc23)C1(C)C	POLB inh 25µM, APEX1 inh inconclusive, L3MBTL1 inh inconclusive
Cc1cccc(NC(=O)COc2ccccc2C(=O)Nc2ccccc2)c1	none (no result: POLB inh, APEX1 inh, L3MBTL1 inh, POLH inh)
Cc1ccc2cc3c(N)c(C(=O)Nc4c(C)[nH]c(=O)[nH]c4=O)sc3nc2c1	POLB inh inconclusive, POLI inh inconclusive, POLH inh inconclusive
COc1cc2sc3cc(NCc4ccc(C)o4)ccc3c(=O)c2cc1OC	Pol kappa inh 79µM, POLI inh 22µM (no result: POLB inh)
C=C1CC[C@H](O)C/C1=C/C=C1\CCC[C@]2(C)C([C@H](C)CC[C@@H](O)C(C)(C)O)CC[C@@H]12 (some centres not stated)	none (no result: POLB inh, L3MBTL1 inh, POLI inh, POLH inh)
Cc1c(NC(=O)NC(=O)c2ccc(F)cc2)c(=O)n(-c2ccccc2)n1C	none
O=[N+]([O-])c1ccc(Cn2cc(-c3cccc(C(F)(F)F)c3)nn2)cc1	Pol kappa inh inconclusive, POLI inh 89µM
COc1ccc(-c2ccc(/C=C3\C(=O)N(c4ccccc4)N=C3c3ccccc3)o2)c([N+](=O)[O-])c1	POLB inh inconclusive
Cc1c(N=C2N=C(NC(=O)c3ccc(F)cc3)c3ccccc32)c(=O)n(-c2ccccc2)n1C	Pol kappa inh 13µM, POLI inh inconclusive, POLH inh inconclusive
CCn1c(SCC(=O)N/N=C/C=C/c2ccco2)nnc1-c1ccc(OC)cc1	POLB inh 25µM, L3MBTL1 inh inconclusive
Nc1ccc(S(=O)(=O)c2ccc(N3CCOCC3)c(N)c2)cc1	none (no result: POLB inh, Pol kappa inh, APEX1 inh, L3MBTL1 inh, POLI inh)
Cc1ccc(NC(=O)Cn2c(=O)ccc3cc(S(=O)(=O)N4CCCC4)ccc32)cc1C	none (no result: APEX1 inh, L3MBTL1 inh)
COc1cc2ccccc2cc1C(=O)OCC(=O)N(CC(C)C)c1c(N)n(Cc2ccccc2)c(=O)[nH]c1=O	POLI inh inconclusive (no result: POLB inh)
c1cnc2[nH]ccc2c1	none (no result: POLB inh, APEX1 inh, L3MBTL1 inh, POLH inh)
O=C1c2ccccc2C(=O)c2cc(Cn3cc(-c4cccc(C(F)(F)F)c4)nn3)ccc21	none (no result: POLB inh, APEX1 inh, L3MBTL1 inh, POLH inh)
CCOc1ccc2[nH]c3c(NCCN(C)C)ncnc3c2c1	POLB inh 56µM (no result: Pol kappa inh, L3MBTL1 inh, POLI inh, POLH inh)
